# Results published in the supplement of paper PMC10477191.
# ± gives the standard deviation of the averaged measurements.
# Tested on: Drosophila ezoana antennal basiconic sensillum ab10
# Assay: odor-evoked OSN spike response (post minus pre-stimulus); higher = stronger neuronal excitation
# Settings: odor dilution: 10^-4
# Method: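 Single sensillum recordings from antennal basiconic sensilla of D. ezoana. A 500 ms pulse of odorant (10^-4 in mineral oil or DMSO) was delivered; the response is the change in action potential frequency between the 1 s pre- and post-stimulus windows (spikes/s).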
row,SMILES,odor-evoked OSN spike response
1,CC(C)=O [acetone],76.3 ± 21 spikes/s
